Records with an inconclusive call do not appear. Active and inactive are the calls of the source. Calls come from the whole dose curve; as a rule, active = well fitted inhibition curve with a large enough effect; inconclusive = small, poorly fitted or top-dose-only effect; inactive = flat fitted curve, though single readings scatter.
What was measured:
[1] = tested on: CRL-7250; experiment: Cytotoxic Profiling of Annotated Libraries Using Quantitative High-Throughput Screening (AID 1296008); settings: Five cell lines viability, CellTiter-Glo ATP luminescence, 48-72 h; max response: hits give low values; for max response: % is set by controls: 0 for no effect and ±100 for the full control effect
In short: (§1)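 Compounds were pin-transferred onto cells and incubated 48 or 72 hr at 37 degree Celsius, 95% humidity. CellTiter-Glo was added, plates sat 10 min at room temperature, then ATP-coupled luminescence was imaged as the viability read-out.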

[2] = tested on: HEK293; experiment: as above; settings: Five cell lines viability, CellTiter-Glo ATP luminescence, 48-72 h; max response: hits give low values
In short: as §1

[3] = tested on: HaCat; experiment: as above; settings: Five cell lines viability, CellTiter-Glo ATP luminescence, 48-72 h; max response: hits give low values
In short: as §1

[4] = tested on: KB-3-1; experiment: as above; settings: Five cell lines viability, CellTiter-Glo ATP luminescence, 48-72 h; max response: hits give low values
In short: as §1

[5] = tested on: NIH3T3; experiment: as above; settings: Five cell lines viability, CellTiter-Glo ATP luminescence, 48-72 h; max response: hits give low values
In short: as §1

[6] = tested on: HACAT; experiment: qHTS assay to identify novel small-molecules to repurpose for Merkel cell carcinoma treatment (AID 1296009); settings: MCC and control cell lines, CellTiter-Glo viability, 72 h; at 44.8 µM (top of the series) unless noted
In short: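 qHTS format: cells treated with library compounds in DMSO across 8 (NPC) or 11 (MIPE) concentrations. Readout after 72 hr at 37 degree celsius was CellTiter-Glo luminescence.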

Measured: max response
Note: nearly all actives have a fitted effect of over 60% in size.

C[C@@H]1O[C@@H](O[C@H]2[C@H](O)[C@@H](O[C@@H]3O[C@H](CO)[C@H](O)[C@H](O)[C@H]3O)[C@H](O[C@H]3CC[C@@]4(C)C(CC[C@]5(C)C4CC=C4[C@@H]6CC(C)(C)CC[C@]6(C(=O)O[C@@H]6O[C@H](CO)[C@@H](O)[C@H](O)[C@H]6O)CC[C@]45C)C3(C)C)O[C@@H]2C(=O)O)[C@H](O)[C@H](O)[C@H]1O (some centres not stated)
inactive: [1] -0.719% | [2] 0.183% | [3] | [4] 9.11% | [5] -6.48% | [6] inactive [at 9.27 µM]

CC(C)/C=C1/NC(=O)C(C(C)C)n2c1nc1c(O)cccc1c2=O (configuration not stated)
inactive: [1] | [2] -10.9% | [3] | [4] 3.96% | [5] -2.82% | [6]

O=C(O)c1cc(C(F)(F)F)ccc1N1CC[C@H](OCc2ccccn2)C1
inactive: [1] | [2] -6.22% | [3] | [4] 6.78% | [5] | [6]

C=C1C(=O)OC[C@H]2C(C(=O)O)=CC3CC(C)(C)C[C@@]132 (some centres not stated)
inactive: [1] | [2] 4.17% | [3] | [4] | [5] | [6]

CCOc1ccc(-c2nn3ncccc3c2-c2ccc(S(C)(=O)=O)cc2)cc1
inactive: [1] -7.67% | [2] -11.9% | [3] | [4] 2.36% | [5] 3.39% | [6]

C[C@@H]1CC[C@]2(C(=O)O)CC[C@]3(C)C(=CCC4[C@@]5(C)C[C@@H](O)[C@H](O)[C@@](C)(CO)C5CC[C@]43C)C2[C@H]1C (some centres not stated)
inactive: [1] -10.8% | [2] 4.76% | [3] | [4] 3.75% | [5] | [6] inactive [at 17.4 µM]

C/C=C(\C)C(=O)OCC1OC(OCC2OC(OC3(CO)OC(CO)C(O)C3O)C(O)C(O)C2O)C(O)C(O)C1O (configuration not stated)
inactive: [1] -0.798% | [2] -3.28% | [3] | [4] | [5] | [6] inactive [at 17.4 µM]

CNC(C)C(=O)NC(C(=O)N1CCCC1C(=O)Nc1cccc2ncccc12)C(C)C (configuration not stated)
inactive: [1] | [2] 4.04% | [3] | [4] 2.7% | [5] | [6]

C[C@H]1CC(=O)C2=C(C1)C(O)C(O)[C@@]1(O)[C@H]2C(=O)c2cccc(O)c2[C@@H]1O (some centres not stated)
inactive: [1] -10.1% | [2] 3.36% | [3] | [4] | [5] 3.59% | [6]

COc1cc(O)cc(C)c1C(=O)O[C@H]1[C@@H](O)[C@@H](n2ccc(=O)[nH]c2=O)O[C@@H]1CO
inactive: [1] -0.148% | [2] -4.61% | [3] | [4] -0.769% | [5] | [6] inactive [at 17.4 µM]

C=C1C(O)CC2C(C(=O)O)=COC(OC3OC(CO)C(O)C(O)C3OC(=O)/C=C\c3ccc(O)cc3)C12 (configuration not stated)
inactive: [1] 0.287% | [2] -11.5% | [3] | [4] 0.941% | [5] | [6] inactive [at 17.4 µM]

CC(CC12CCCN1C(=O)C1CCCN1C2=O)OC(N)=O (configuration not stated)
inactive: [1] | [2] 2.01% | [3] | [4] 4.48% | [5] 4.31% | [6]

CC(=O)OC12CC(C)C(O)C1/C=C(/COC1OC(CO)C(O)C(O)C1O)CCC1C(/C=C(\C)C2=O)C1(C)C (configuration not stated)
inactive: [1] -1.86% | [2] -3.67% | [3] | [4] | [5] | [6] inactive [at 17.4 µM]

COCC1OC(OC(C)(C)C2CCC3(C)C=C(C4CCC5C4(C)CC(O)C4OC(C(C)(C)O)CCC45C)CCC3O2)C(NC(C)=O)C(O)C1O (configuration not stated)
inactive: [1] | [2] 2.29% | [3] | [4] 7.28% | [5] 1.37% | [6] inactive [at 17.4 µM]

C=C1[C@@H]2CC[C@@]3(C)[C@H](c4ccoc4)OC(=O)C[C@]13O[C@H]1CC(=O)C(C)(C)[C@H](C(O)C(=O)OC)[C@]12C (some centres not stated)
inactive: [1] -0.794% | [2] -5.89% | [3] | [4] | [5] | [6] inactive [at 17.4 µM]

COc1cc(C(=O)OCC2=CCC3C(C(=O)O)=COC(O[C@@H]4O[C@H](CO)[C@@H](O)[C@H](O)[C@H]4O)C23)ccc1O (some centres not stated)
inactive: [1] -2.16% | [2] -8.64% | [3] | [4] | [5] | [6] inactive [at 17.4 µM]

CC1(C)COC(=O)[C@@H]1O[C@@H]1O[C@H](CO)[C@@H](O)[C@H](O)[C@H]1O
inactive: [1] 4.71% | [2] 0.945% | [3] | [4] | [5] 0.729% | [6]
